Results taken from PubChem BioAssay AID1159580 (chemical genetic matrix, 2015).
Where “and” joins values, the source holds several entries; their conditions need not be identical. Identical values can stand only once. The whole screen tested about 5,500 compounds, of which about 2,000 (36%) were called active. Not shown: some 18% with an inconclusive outcome. Cut-off read from the data, not from the text of the source: active = normalized growth mostly below about 0.91 (no sharp cut-off); inconclusive = no clear call, values can overlap the other calls; inactive = mostly above about 0.92. Some of the results follow.

Assay: chemical genetic growth profiling, strain panel (AID 1159580);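 note: tested at 20 µM; growth read once vehicle control cultures reached saturation at 30 °C; 1 = growth at the plate median or of vehicle wells; lower values mean less growth of the strain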
Conditions: S. cerevisiae deletion strains, growth OD

Measured: normalized growth

CC(=O)N[C@@H](Cc1c[nH]c2ccccc12)C(N)=O
inactive: locus YAL013W, strain DEP1, stronger effect = lower value 1.09 | locus YAL021C, strain ccr4, stronger effect = lower value 1 | locus YAL026C, strain drs2, stronger effect = lower value 1 | locus YAL030W, strain snc1, stronger effect = lower value 1.02 | locus YBL061C, strain skt5, stronger effect = lower value 1.02 | locus YBR009C, strain hhf1, stronger effect = lower value 1.01 | locus YBR021W, strain FUR4, stronger effect = lower value 1.02 | locus YBR023C, strain chs3, stronger effect = lower value 1.02 | locus YBR171W, strain sec66, stronger effect = lower value 1.01 | locus YBR229C, strain ROT2, stronger effect = lower value 0.965 | locus YBR231C, strain swc5, stronger effect = lower value 1.02 | locus YBR279W, strain paf1, stronger effect = lower value 1.01 | locus YCL011C, strain gbp2, stronger effect = lower value 1.02 | locus YCL016C, strain dcc1, stronger effect = lower value 1.01 | locus YCL029C, strain bik1, stronger effect = lower value 0.999 | locus YCL061C, strain MRC1, stronger effect = lower value 1.02 | locus YCL069W, strain vba3, stronger effect = lower value 1.02 | locus YCR088W, strain abp1, stronger effect = lower value 1.03 | locus YDL005C, strain med2, stronger effect = lower value 1.04 | locus YDL035C, strain GPR1, stronger effect = lower value 0.985 | locus YDL040C, strain nat1, stronger effect = lower value 1.02 | locus YDL074C, strain BRE1, stronger effect = lower value 0.948 | locus YDL101C, strain DUN1, stronger effect = lower value 0.977 | locus YDL134C, strain PPH21, stronger effect = lower value 0.985 | locus YDL185W, strain tfp1, stronger effect = lower value 0.972 | locus YDL192W, strain arf1, stronger effect = lower value 0.99 | locus YDR001C, strain nth1, stronger effect = lower value 1.01 | locus YDR069C, strain doa4, stronger effect = lower value 1.03 | locus YDR101C, strain arx1, stronger effect = lower value 0.997 | locus YDR137W, strain rgp1, stronger effect = lower value 1.01 | locus YDR150W, strain NUM1, stronger effect = lower value 0.972 | locus YDR159W, strain sac3, stronger effect = lower value 1.03 | locus YDR162C, strain NBP2, stronger effect = lower value 0.945 | locus YDR195W, strain ref2 1.05 | locus YDR297W, strain sur2, stronger effect = lower value 1.03 | locus YDR318W, strain mcm21, stronger effect = lower value 1 | locus YDR334W, strain swr1, stronger effect = lower value 1.01 | locus YDR335W, strain msn5, stronger effect = lower value 1 | locus YDR388W, stronger effect = lower value 1 | locus YDR392W, strain spt3, stronger effect = lower value 0.953 | locus YDR502C, strain sam2, stronger effect = lower value 0.996 | locus YEL003W, strain gim4, stronger effect = lower value 1.01 | locus YEL037C, strain rad23, stronger effect = lower value 1.02 | locus YEL061C, strain CIN8 (second series), stronger effect = lower value 1.02 | locus YEL061C, strain CIN8, stronger effect = lower value 0.99 | locus YER015W, strain faa2, stronger effect = lower value 1.02 | locus YER016W, strain bim1, stronger effect = lower value 1.01 | locus YER110C, stronger effect = lower value 1 | locus YER111C, strain swi4, stronger effect = lower value 1.01 | locus YER155C, strain BEM2 (second series), stronger effect = lower value 1.06 | locus YER155C, strain BEM2, stronger effect = lower value 1.01 | locus YER167W, strain BCK2, stronger effect = lower value 1.01 | locus YFR010W, strain ubp6, stronger effect = lower value 1.02 | locus YGL078C, strain dbp3, stronger effect = lower value 0.994 | locus YGL086W, strain mad1, stronger effect = lower value 1 | locus YGL167C, strain pmr1, stronger effect = lower value 1.01 | locus YGL173C, strain kem1, stronger effect = lower value 1.02 | locus YGL227W, strain vid30, stronger effect = lower value 1.03 | locus YGL240W, strain doc1, stronger effect = lower value 1.05 | locus YGL248W, strain PDE1, stronger effect = lower value 0.986 | locus YGL253W, strain hxk2, stronger effect = lower value 1.01 | locus YGR078C, strain PAC10, stronger effect = lower value 0.97 | locus YGR135W, strain pre9, stronger effect = lower value 0.983 | locus YGR229C, strain SMI1, stronger effect = lower value 0.973 | locus YGR252W, strain gcn5, stronger effect = lower value 1.02 | locus YHR013C, strain ard1, stronger effect = lower value 1.03 | locus YHR027C, strain rpn1, stronger effect = lower value 1.01 | locus YHR030C, strain SLT2, stronger effect = lower value 1 | locus YHR079C, strain IRE1 (second series), stronger effect = lower value 1.01 | locus YHR079C, strain IRE1, stronger effect = lower value 0.99 | locus YHR094C, strain hxt1, stronger effect = lower value 0.995 | locus YHR129C, strain ARP1, stronger effect = lower value 0.994 | locus YHR142W, strain chs7, stronger effect = lower value 1 | locus YHR200W, strain rpn10, stronger effect = lower value 1.01 | locus YIL066C, strain RNR3, stronger effect = lower value 0.973 | locus YIL073C, strain SPO22, stronger effect = lower value 1.06 | locus YIL125W, strain kgd1, stronger effect = lower value 0.989 | locus YIR030C, strain dcg1, stronger effect = lower value 1 | locus YJL092W, strain hpr5, stronger effect = lower value 1.02 | locus YJL095W, strain BCK1 (second series), stronger effect = lower value 1.02 | locus YJL095W, strain BCK1, stronger effect = lower value 0.994 and 1.02 | locus YJL115W, strain asf1, stronger effect = lower value 1.04 | locus YJL129C, strain trk1, stronger effect = lower value 1.08 | locus YJL134W, strain LCB3, stronger effect = lower value 0.997 | locus YJL154C, strain vps35, stronger effect = lower value 1.02 | locus YJL164C, strain tpk1, stronger effect = lower value 1.02 | locus YJL166W, strain qcr8, stronger effect = lower value 1.04 | locus YJL168C, strain set2, stronger effect = lower value 0.994 | locus YJL187C, strain SWE1 (second series), stronger effect = lower value 0.972 | locus YJR043C, strain POL32, stronger effect = lower value 1.05 | locus YJR066W, strain TOR1, stronger effect = lower value 0.923
